# Screens: PubChem, National Center for Advancing Translational Sciences (NCATS)
# KB-V1 MDR tox: qHTS assay for MDR1-selective chemotherapeutics: Primary screen using the drug-selected MDR subline cells KB-V1. KB-V1 MDR cells viability, CellTiter-Glo, 72 h. hit rate 3.4% among 400,000. AID 1347076, 2019. Potency, µM (series often up to 46.1 µM), most hits filed as cytotoxic; further: on the % scale 0 is the no-effect control and ±100 the full control effect; nearly all actives have a fitted effect of over 60% in size
#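 qHTS viability screen in drug-selected KB-V1 MDR cells: 72 h compound treatment at 37 degrees C, ATP luminescence end point.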
# HT1080-NT tox: qHTS for induction of synthetic lethality in tumor cells producing 2HG: qHTS for the HT-1080-NT fibrosarcoma cell line. AID 686970, 2013. Potency, µM (titrated, usually from 46.1 µM), without a hit: top-dose activity, negative = less viability, hits mostly cytotoxic. hit rate 1.6% among 360,000. HT-1080-NT fibrosarcoma viability, CellTiter-Glo ATP luminescence, 48 h;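 further: NT is the 2HG producing partner of a matched IDH1 knockdown line; 0% = DMSO-treated cells and -100% = media-only wells without cells; nearly all actives have a fitted effect of over 55% in size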
#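 750 cells/well, RPMI + 5% FBS; 2 h settle, compound pin-transfer, 48 h at 37 degrees C. CellTiter-Glo 10 min RT, luminescence. Normalized to DMSO and media-only wells.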
# S2 tox: Viability Counterscreen for Primary qHTS for Inhibitors of ATXN expression; S2 cells (HEK-293 line with an ATXN2-luciferase reporter) viability, CellTiter-Fluor protease fluorescence, 24 h; Potency, µM (doses to about 56.7 µM), usual class: cytotoxic; hit rate 0.49% among 400,000; AID 651635, 2014; further: nearly all actives have a fitted effect of over 40% in size
# KB-3-1 tox: qHTS assay for MDR1-selective chemotherapeutics: Primary screen using the parental adenocarcinoma cell KB-3-1; KB-3-1 viability, CellTiter-Glo ATP luminescence, 72 h; Potency, µM (series often up to 46.1 µM), actives largely listed as cytotoxic; hit rate 1.4% among 400,000; AID 1347075, 2019; further: on the % scale 0 is the no-effect control and ±100 the full control effect; nearly all actives have a fitted effect of over 60% in size
#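 Cytotoxicity in the drug-sensitive parental line KB-3-1 was scored as loss of CellTiter-Glo luminescence following 72 h incubation with compound. Values come from curve fitting of normalized concentration-response data.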
# ATXN2 expr inh: Primary qHTS for Inhibitors of ATXN expression; HEK-293 ATXN2-luciferase reporter, luminescence, 24 h; Potency, µM (series often up to 57 µM), for the others: at the highest dose activity change, negative = inhibition, most hits filed as inhibitors; hit rate 0.72% among 360,000; AID 1745845, 2022; further: on the % scale 0 is the no-effect control and ±100 the full control effect; nearly all actives have a fitted effect of over 55% in size
#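 ATXN2-luciferase reporter cells (luciferase flanked by upstream and downstream ATXN2 gene portions) were treated 24 h at 37 °C with compounds at up to 57 uM. SteadyGlo luminescence gave expression; GF-AFC fluorescence gave viability.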
# HT1080 IDH1KD tx: qHTS for induction of synthetic lethality in tumor cells producing 2HG: qHTS for the HT-1080-IDH1KD cell line; HT-1080 IDH1 knockdown viability, ATP luminescence, 48 h; Potency, µM (titrated, usually from 46.1 µM), inactives show top-dose activity, negative = toxicity, most hits filed as cytotoxic; hit rate 2% among 360,000;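 further: 0% = DMSO wells and -100% = cell-free medium wells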
#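 % activity derives from luminescence (CellTiter-Glo), normalised to DMSO and no-cell wells. HT-1080-IDH1KD cells, 750/well, had 48 h compound exposure at 37 °C.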
# An asterisk follows results filed as active; i = inactive; ? = inconclusive; · = no result shown. A selection: hits, their analogues and other compounds. The true share with any hit is near 6.2%. The call rests on the fitted dose curve; in most records, active means well fitted curve in the direction sought with a large enough effect; inconclusive means small, poorly fitted or top-dose-only effect, or another doubt; inactive means no such curve, though single readings can be large; an effect the other way counts as inactive or inconclusive. Potency means the concentration at half of the fitted maximal effect.
SMILES,KB-V1 MDR tox,HT1080-NT tox,S2 tox,KB-3-1 tox,ATXN2 expr inh,HT1080 IDH1KD tx
CCc1nnc(NC(=O)c2ccc(S(=O)(=O)N3CCCCCC3)cc2)s1,i,?,i,i,-12%,-3%
Cc1ccc(NC(=S)N(CCN(C)C)Cc2cc3cccc(C)c3[nH]c2=O)cc1,3.3µM*,-10%,i,i,-10%,-19%
COc1ccc(-c2cc(C3CCN(CC(O)C(F)(F)F)CC3)[nH]n2)cc1 (centres undefined),i,-3%,i,i,·,2%
O=[N+]([O-])c1ccc(C=Nc2cccc3ccccc23)s1,?,-23%,?,?,-10%,23µM*
CC(=O)Nc1ccccc1,i,15%,i,i,-10%,16%
CCC(C)c1ccccc1OCCn1c(CCNC(=O)C2CCCCC2)nc2ccccc21 (centres undefined),i,·,·,?,·,·
Cc1cc(N2CCC(C(=O)Nc3ccccc3Cl)CC2)n2nc(C)c(-c3ccc(Cl)cc3)c2n1,?,·,i,i,1%,·
O=C(Oc1c(CN2CCOCC2)cc(Cl)c2cccnc12)c1ccccc1F,?,?,·,18µM*,?,?
CCn1c2ccccc2c2cc(NC(=O)COc3ccc(C)c(C)c3)ccc21,i,·,?,i,2%,·
Cc1ccc(C(=O)NC(=S)N2CC(C)OC(C)C2)cc1[N+](=O)[O-] (centres undefined),?,3.5µM*,i,i,-1%,2.8µM*
COc1ccc(C(NC(C)=O)c2cc(Cl)c3cccnc3c2O)cc1 (centres undefined),i,?,i,?,4.5µM*,12µM*
Cc1cccc(-n2cnc3sc(C)c(C)c3c2=O)c1,i,19%,i,i,7%,4%
CC1=C(C(=O)N(C(C)C)C(C)C)CC(CC(=O)NCc2cccc3ccccc23)C(=O)N1Cc1ccc(C(C)(C)C)cc1 (centres undefined),?,?,?,23µM*,?,?
COc1ccccc1N(CC(=O)NC1CCCCC1)C(=O)Cn1nnc(-c2ccc(C)o2)n1,?,-3%,i,i,-9%,-1%
O=C(NCCN1CCOCC1)c1ccc(Cl)c(Cl)c1,i,17%,i,i,-13%,28%
O=C(CN1CCCc2ccccc21)N/N=C/c1ccccc1O,13µM*,-21%,i,?,28µM*,?
CCCCNC(=O)c1c(N)[nH]c(C(=O)c2ccccc2)c1-c1ccccn1,21µM*,-3%,?,?,18%,-2%
C=CCc1cc(Cl)ccc1OCCCNC(C)CC (centres undefined),13µM*,?,i,?,-13%,?
CN1/C(=C\C(=O)CSc2cccc[n+]2[O-])C(C)(C)c2ccccc21,i,0%,i,i,-3%,-10%
Cc1ccc(OCC(=O)OCc2cc(=O)n3nc(C4CCCCC4)sc3n2)cc1C,i,·,i,i,9%,·
COc1cc2c(Oc3ccc(-c4cnc(Nc5ccc(F)cc5)n(C)c4=O)cc3F)ccnc2cc1OCCCN1CCOCC1,·,·,·,·,24µM*,·
Brc1ccc(CN2CCc3nc(Nc4ccccc4)ncc3C2)s1,i,·,i,i,10%,·
O=C(NCCN1CCOCC1)c1cc(-c2cccs2)on1,16µM*,?,i,i,2%,?
CC1CN(CCCCOc2ccc(C(C)C)cc2)CC(C)O1 (centres undefined),?,0%,i,i,-15%,-11%
COc1ccc(C2c3cc4c(cc3OC(N3CCOCC3)C2C)OCO4)c(OC)c1 (centres undefined),?,?,?,4.6µM*,-27%,?
SMILES,KB-V1 MDR tox,HT1080-NT tox,S2 tox,KB-3-1 tox,ATXN2 expr inh,HT1080 IDH1KD tx
CN(C)CCCNc1nc2cc(-c3ccccc3)sc2c(=O)n1C,i,9.2µM*,i,i,-2%,?
O=[N+]([O-])c1cc(C(F)(F)F)ccc1NCCCCNS(=O)(=O)c1ccc(Cl)cc1,21µM*,?,?,?,?,?
CCOc1cc(N2CCOCC2)c(OCC)cc1NC(=O)COc1ncnc2ccccc12,16µM*,-16%,i,i,1%,-2%
N#Cc1ccc2c(c1)nnn2-c1ccccc1,9.2µM*,9%,i,i,8%,7%
Cc1cnc(C(=O)Nc2cccc3cccnc23)cn1,?,?,?,5.2µM*,?,?
O=c1[nH]c(C2CCN(S(=O)(=O)c3ccc4c(c3)OCCO4)CC2)nc2c1nnn2Cc1cccc(F)c1,i,-9%,i,i,-11%,-12%
COc1cc(NC(=O)CN(c2ccc(C)cc2)S(=O)(=O)c2cccc3nonc23)cc(OC)c1,i,·,i,i,9%,·
COc1cc(-c2nnc(SCCOc3ccc(Cl)cc3)o2)cc(OC)c1OC,i,·,i,i,1%,·
CCc1ccc(OCC(=O)NCC(c2ccc(Cl)cc2)N2CCOCC2)cc1 (centres undefined),i,·,i,i,-28%,·
COCCN1CSC(=S)N(Cc2ccco2)C1,i,17%,i,i,1%,5%
CC(C)(C)c1ccc(OCCOc2ccc(C(C)(C)C)cc2NC=O)c(NC=O)c1,?,?,?,i,·,15µM*
Cc1cccc(NC(=S)N=Nc2c(O)n(C)c3ccc(S(=O)(=O)N4CCOCC4)cc23)c1,0.73µM*,-7%,?,?,-27%,-26%
CC(C)N(c1ccc(C=O)cc1)C(C)C,i,·,·,i,·,·
C=C1C(=O)CC2=C1[C@](Cc1ccc(F)cc1)(C(=O)OC)N(C(=O)c1ccccc1)C2,i,?,?,?,0%,?
